Screens from PubChem BioAssay.
Sampled rows, rich in hits. Any-hit rate of the full collection: about 19%.
HT1080 IDH1KD tx – kills HT-1080 cells with IDH1 knockdown; HT-1080 IDH1 knockdown viability, ATP luminescence, 48 h; Potency, µM (titrated, usually from 46.1 µM), usual class: cytotoxic; 2% of 360,000 active
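Assay cells: HT-1080 with IDH1 knockdown, 750 per well, RPMI/5% FBS. Exposure: 48 h at 37 °C following 2 h pre-incubation. Read: CellTiter-Glo luminescence; fitted concentration-response, curve class assigned.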
IL1B secr inh – blocks inflammasome-driven IL-1 beta release; THP-1 LPS/ATP IL-1B secretion, AlphaLISA, 16 h; hits give low values; activity change, % at 57.5 µM; 4.7% of 360,000 active; AID 743279; in the data active = activity change below about -50%; inconclusive = mostly about -30% to -49%
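Secreted IL-1B measured by AlphaLISA bead assay after 16 h compound exposure of THP-1 cells; compounds (final up to 57.5 uM) added 1 h before LPS (250 ng/mL) and ATP (1.25 mM) stimulation; lower signal means less secretion.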
DT40 TDP1 CPT – DT40-hTDP1 cell growth loss with CPT. chicken DT40 Tdp1-/-;hTDP1 cells + 20 nM CPT, ATP luminescence, 48 h. Potency, µM (doses to about 46.2 µM), most hits filed as inhibitors. 12% of 420,000 active. AID 686979; also: nearly all actives have a fitted effect of over 55% in size
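Chicken DT40 Tdp1-/- cells complemented with human TDP1, 400 cells/well, exposed to compounds plus 20 nM camptothecin for at least 48 h at 37 C; viability read as ATP content by CellTiter-Glo luminescence.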
DT40 TDP1 no CPT – qHTS for Inhibitors of human tyrosyl-DNA phosphodiesterase 1 (TDP1): qHTS in cells in absence of CPT | AID 686978, 2013 | 15% of 420,000 active | Potency, µM (series often up to 46.2 µM), actives largely listed as inhibitors | DT40 Tdp1-/- hTDP1 cells, no CPT, ATP luminescence, 48 h; also: nearly all actives have a fitted effect of over 55% in size
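No-CPT arm: Tdp1-/-;hTDP1 DT40 cells (400/well) plus compounds, incubated ≥48 hr at 37 °C. Readout CellTiter-Glo luminescence.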
HT1080-NT tox – kills 2HG-producing HT-1080-NT fibrosarcoma cells; Potency, µM (top dose mostly 46.1 µM), actives largely listed as cytotoxic; HT-1080-NT fibrosarcoma viability, CellTiter-Glo ATP luminescence, 48 h; 1.6% of 360,000 active; AID 686970;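 also: NT is the 2HG producing partner of a matched IDH1 knockdown line; nearly all actives have a fitted effect of over 55% in size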
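HT-1080-NT; 750 cells/well; 5% FBS RPMI; 48 h compound, 37 degrees C; CellTiter-Glo luminescence; curve fitting and curve-class assignment.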
Hits are given with their value; [ ] = dose if it differs, or a comment. Unless noted, calls follow the shape of the dose curve; as a rule, active = well fitted curve in the direction sought with a large enough effect; inconclusive = small, poorly fitted or top-dose-only effect, or another doubt; inactive = no such curve, though single readings can be large; an effect the other way counts as inactive or inconclusive.

CCOc1ccc(S(=O)(=O)NC(C)(C)C)cc1-c1nc2c(C(C)(C)C)nn(C)c2c(=O)[nH]1 was read as HT1080 IDH1KD tx inconclusive, IL1B secr inh -98, DT40 TDP1 CPT 21µM, DT40 TDP1 no CPT inconclusive and HT1080-NT tox inconclusive.
For CCOC(=O)c1[nH]c2c(c1C)C(=O)CC(c1ccco1)C2 (centres undefined) the results were HT1080 IDH1KD tx 0.92µM, IL1B secr inh inactive, DT40 TDP1 CPT 0.58µM, DT40 TDP1 no CPT 0.041µM and HT1080-NT tox 1µM.
For C[C@]12c3[nH]c4cc(-c5ccco5)ccc4c3CCN1C(=O)[C@@H](CC(=O)NCC13CC4CC(CC(C4)C1)C3)C[C@@H]2C(=O)N1CCOCC1 the results were HT1080 IDH1KD tx 18µM, IL1B secr inh inactive, DT40 TDP1 CPT inconclusive, DT40 TDP1 no CPT inconclusive and HT1080-NT tox inconclusive.
Screening C=CCn1cc(CN2CCC(C(=O)Nc3cccc(-c4cccc(Cl)c4)c3)CC2)c(C)n1 returned HT1080 IDH1KD tx inconclusive, IL1B secr inh inactive, DT40 TDP1 CPT 16µM, DT40 TDP1 no CPT 16µM and HT1080-NT tox inconclusive.
Screening COc1cc(CNCCN(C)C)c(Br)cc1OC1CCCC1 returned HT1080 IDH1KD tx inactive, IL1B secr inh inactive, DT40 TDP1 CPT 18.4µM, DT40 TDP1 no CPT inconclusive and HT1080-NT tox inactive.
For O=S(=O)(NCC(c1ccco1)N1CCc2ccccc2C1)c1ccc(Br)cc1 (centres undefined) the results were HT1080 IDH1KD tx inconclusive, IL1B secr inh inactive, DT40 TDP1 CPT inconclusive, DT40 TDP1 no CPT inconclusive and HT1080-NT tox inconclusive.
Screening O=c1[nH]c(/C=C/c2ccccc2OC(F)F)nc2c1cnn2-c1ccccc1 returned HT1080 IDH1KD tx inconclusive, IL1B secr inh inactive, DT40 TDP1 CPT inactive, DT40 TDP1 no CPT inconclusive and HT1080-NT tox 18µM.
Screening CC(=O)Oc1ccc(C2C3=C(CC(C)(C)CC3=O)Nc3cc4c(cc32)OCCO4)cc1 (centres undefined) returned HT1080 IDH1KD tx inactive, IL1B secr inh inconclusive, DT40 TDP1 CPT inactive, DT40 TDP1 no CPT inactive and HT1080-NT tox inactive.
For CCOc1ccc2nc(N3CCCC(C(=O)Nc4ccc(CC)cc4)C3)sc2c1 (centres undefined) the results were DT40 TDP1 CPT 16.4µM and DT40 TDP1 no CPT 10.3µM.
For Cc1cccc(N(C(=O)c2snc(C(N)=O)c2N)C(C(=O)NCC2CCCO2)c2c[nH]c3ccccc23)c1 (centres undefined) the results were HT1080 IDH1KD tx inactive, IL1B secr inh inconclusive, DT40 TDP1 CPT inconclusive, DT40 TDP1 no CPT inconclusive and HT1080-NT tox inactive.
CCOC(=O)c1ccccc1NC(=O)N1CCN(Cc2cc(=O)n3nc(-c4ccccc4)sc3n2)CC1 was read as DT40 TDP1 CPT inactive and DT40 TDP1 no CPT inactive.
For Cc1ccc(C(=O)Nc2cccc3cccnc23)cc1Cl the results were DT40 TDP1 CPT inactive and DT40 TDP1 no CPT inconclusive.
Screening CCN(C(=O)c1cc2cc3ccc(OC)cc3nc2o1)c1cccc(C)c1 returned DT40 TDP1 CPT 23µM and DT40 TDP1 no CPT 16µM.
CCc1ccccc1NC(=S)N(CCN1CCOCC1)Cc1ccccc1F was read as HT1080 IDH1KD tx inactive, IL1B secr inh inactive, DT40 TDP1 CPT inconclusive, DT40 TDP1 no CPT inconclusive and HT1080-NT tox inactive.
COCCSc1ccccc1C(=O)Nc1ccccc1C#N was read as HT1080 IDH1KD tx inactive, IL1B secr inh inactive, DT40 TDP1 CPT inactive, DT40 TDP1 no CPT inconclusive and HT1080-NT tox inactive.
Screening CC(C)(C)n1nc2c(c1NC(=O)Cc1ccccc1)CS(=O)(=O)C2 returned HT1080 IDH1KD tx inactive, IL1B secr inh inactive, DT40 TDP1 CPT inactive, DT40 TDP1 no CPT inactive and HT1080-NT tox inactive.
`COc1ccc(C2=CC(c3ccc(OC)c(OC)c3)n3nnnc3N2)c(OC)c1` (centres undefined) gave HT1080 IDH1KD tx inactive, IL1B secr inh inactive, DT40 TDP1 CPT inconclusive, DT40 TDP1 no CPT inconclusive and HT1080-NT tox inactive.
For C=CCc1cc(Cl)ccc1OCCNCCCOC the results were HT1080 IDH1KD tx inactive, IL1B secr inh inconclusive, DT40 TDP1 CPT inconclusive, DT40 TDP1 no CPT inconclusive and HT1080-NT tox inactive.
`CCN(CC)C(=O)CN(c1cc2c(cc1OC)oc1ccccc12)S(=O)(=O)c1ccccc1` gave HT1080 IDH1KD tx inactive, IL1B secr inh inactive, DT40 TDP1 CPT 18µM, DT40 TDP1 no CPT inconclusive and HT1080-NT tox inactive.
Screening Cn1c(=O)c(C(=O)NNC(=O)c2ccccc2Cl)c(O)c2ccccc21 returned HT1080 IDH1KD tx inactive, IL1B secr inh inactive, DT40 TDP1 CPT inconclusive, DT40 TDP1 no CPT 18.4µM and HT1080-NT tox inactive.
Cc1cc(CNC(=O)[C@H](C)[C@@H]2C[C@@]2(C)[C@@H](NC(=O)OCc2ccccc2)c2ccccc2)nn1C was read as HT1080 IDH1KD tx inactive, IL1B secr inh inactive, DT40 TDP1 CPT 23µM, DT40 TDP1 no CPT inconclusive and HT1080-NT tox inactive.
O=C(CCS(=O)(=O)c1ccccc1)Nc1nccs1 was read as HT1080 IDH1KD tx inactive, IL1B secr inh inactive, DT40 TDP1 CPT inconclusive, DT40 TDP1 no CPT inconclusive and HT1080-NT tox inconclusive.
For Nc1cc(N)nc(SCC(=O)Nc2ccccc2N2CCOCC2)n1 the results were HT1080 IDH1KD tx inactive, IL1B secr inh inactive, DT40 TDP1 CPT inactive, DT40 TDP1 no CPT inactive and HT1080-NT tox inactive.
For CC(=O)Nc1ccc(S(=O)(=O)N2CCC(Oc3ccc(-n4cnnn4)cc3)CC2)cc1 the results were HT1080 IDH1KD tx inactive, IL1B secr inh inactive, DT40 TDP1 CPT inconclusive, DT40 TDP1 no CPT inconclusive and HT1080-NT tox inactive.
For CN(C)CC(=O)N1c2ccccc2Sc2ccc(Cl)cc21 the results were HT1080 IDH1KD tx inactive, IL1B secr inh inactive, DT40 TDP1 CPT inactive, DT40 TDP1 no CPT inactive and HT1080-NT tox inactive.
Screening Cc1cc2c(cc1C)NC(CC(=O)Nc1ccccc1SC(F)(F)F)C(=O)N2 (centres undefined) returned DT40 TDP1 CPT inconclusive and DT40 TDP1 no CPT 16µM.
CCOc1ccccc1NC(=O)c1cc(S(=O)(=O)NCc2ccco2)ccc1F was read as HT1080 IDH1KD tx inactive, IL1B secr inh inactive, DT40 TDP1 CPT 15µM, DT40 TDP1 no CPT inactive and HT1080-NT tox inactive.
`c1csc(-c2nc3nc4ccccc4nc3n2Cc2ccc3c(c2)OCO3)c1` gave HT1080 IDH1KD tx inactive, IL1B secr inh inconclusive, DT40 TDP1 CPT 18µM, DT40 TDP1 no CPT inconclusive and HT1080-NT tox inactive.
`Cc1nc(=S)c2c([nH]1)-c1ccccc1CC21CCCCC1` gave HT1080 IDH1KD tx inactive, IL1B secr inh inactive, DT40 TDP1 CPT 21µM, DT40 TDP1 no CPT 18µM and HT1080-NT tox inactive.
For Cc1ccc(-c2cc(=O)[nH]c3ccccc23)cc1 the results were HT1080 IDH1KD tx inactive, IL1B secr inh inactive, DT40 TDP1 CPT 9.2µM, DT40 TDP1 no CPT 7.3µM and HT1080-NT tox inactive.
